Out of some 5,500 compounds screened, about 2,000 (36%) were called active. Not shown: some 18% with an inconclusive outcome. No stated cut-off is given here; in the data, active means normalized growth mostly below about 0.91 (no sharp cut-off); inconclusive means no clear call, values can overlap the other calls; inactive means mostly above about 0.92. This is one part of the list.
Assay: chemical genetic growth profiling, strain panel (AID 1159580);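 further: tested at 20 µM; growth read once vehicle control cultures reached saturation at 30 °C; 1 = growth at the plate median or of vehicle wells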
Settings: growth OD

Measured: normalized growth

c1cncc(C2CCCCN2)c1 (configuration not stated)
inactive: S. cerevisiae deletion strains, locus YJR066W, strain TOR1, stronger effect = lower value 0.974 | S. cerevisiae deletion strains, locus YJR075W, strain HOC1, stronger effect = lower value 1.03 | S. cerevisiae deletion strains, locus YKL009W, strain mrt4, stronger effect = lower value 0.992 | S. cerevisiae deletion strains, locus YKL068W, stronger effect = lower value 1 | S. cerevisiae deletion strains, locus YKL085W, strain MDH1 (second series), stronger effect = lower value 0.998 | S. cerevisiae deletion strains, locus YKL085W, strain MDH1, stronger effect = lower value 0.998 | S. cerevisiae deletion strains, locus YKL160W, strain elf1, stronger effect = lower value 0.992 | S. cerevisiae deletion strains, locus YKL190W, strain CNB1, stronger effect = lower value 0.99 | S. cerevisiae deletion strains, locus YKR001C, strain vps1, stronger effect = lower value 0.986 | S. cerevisiae deletion strains, locus YKR026C, strain gcn3, stronger effect = lower value 0.996 | S. cerevisiae deletion strains, locus YKR091W, strain srl3, stronger effect = lower value 0.988 | S. cerevisiae deletion strains, locus YLL001W, strain dnm1, stronger effect = lower value 0.993 | S. cerevisiae deletion strains, locus YLL026W, stronger effect = lower value 0.996 | S. cerevisiae deletion strains, locus YLL041C, strain sdh2, stronger effect = lower value 0.991 | S. cerevisiae deletion strains, locus YLR027C, strain aat2, stronger effect = lower value 0.999 | S. cerevisiae deletion strains, locus YLR039C, strain RIC1, stronger effect = lower value 1.07 | S. cerevisiae deletion strains, locus YLR058C, strain SHM2, stronger effect = lower value 1.01 | S. cerevisiae deletion strains, locus YLR102C, strain apc9, stronger effect = lower value 1 | S. cerevisiae deletion strains, locus YLR113W, strain HOG1, stronger effect = lower value 0.997 | S. cerevisiae deletion strains, locus YLR221C, strain rsa3, stronger effect = lower value 0.991 | S. cerevisiae deletion strains, locus YLR258W, strain gsy2, stronger effect = lower value 1.02 | S. cerevisiae deletion strains, locus YLR262C, strain YPT6 (second series), stronger effect = lower value 0.986 | S. cerevisiae deletion strains, locus YLR262C, strain YPT6, stronger effect = lower value 1.06 | S. cerevisiae deletion strains, locus YLR268W, strain sec22, stronger effect = lower value 0.968 | S. cerevisiae deletion strains, locus YLR320W, strain mms22, stronger effect = lower value 0.981 | S. cerevisiae deletion strains, locus YLR330W, strain CHS5, stronger effect = lower value 1.03 | S. cerevisiae deletion strains, locus YLR342W, strain FKS1 (second series), stronger effect = lower value 1.02 | S. cerevisiae deletion strains, locus YLR342W, strain FKS1, stronger effect = lower value 0.986 | S. cerevisiae deletion strains, locus YLR357W, strain rsc2, stronger effect = lower value 0.959 | S. cerevisiae deletion strains, locus YLR370C, strain arc18, stronger effect = lower value 0.988 | S. cerevisiae deletion strains, locus YLR371W, strain rom2, stronger effect = lower value 0.985 | S. cerevisiae deletion strains, locus YLR384C, strain iki3, stronger effect = lower value 0.98 | S. cerevisiae deletion strains, locus YLR418C, strain cdc73, stronger effect = lower value 0.995 | S. cerevisiae deletion strains, locus YML016C, strain PPZ1, stronger effect = lower value 1.02 | S. cerevisiae deletion strains, locus YML032C, strain rad52, stronger effect = lower value 1.01 | S. cerevisiae deletion strains, locus YML120C, strain ndi1, stronger effect = lower value 0.998 | S. cerevisiae deletion strains, locus YML124C, strain tub3, stronger effect = lower value 0.998 | S. cerevisiae deletion strains, locus YMR058W, strain fet3, stronger effect = lower value 0.993 | S. cerevisiae deletion strains, locus YMR078C, strain ctf18, stronger effect = lower value 0.999 | S. cerevisiae deletion strains, locus YMR125W, strain sto1, stronger effect = lower value 0.981 | S. cerevisiae deletion strains, locus YMR129W, stronger effect = lower value 0.99 | S. cerevisiae deletion strains, locus YMR205C, strain PFK2, stronger effect = lower value 1.02 | S. cerevisiae deletion strains, locus YMR223W, strain ubp8, stronger effect = lower value 1.01 | S. cerevisiae deletion strains, locus YMR231W, strain pep5, stronger effect = lower value 0.981 | S. cerevisiae deletion strains, locus YMR307W, strain GAS1, stronger effect = lower value 1.11 | S. cerevisiae deletion strains, locus YNL067W, strain RPL9B, stronger effect = lower value 1.01 | S. cerevisiae deletion strains, locus YNL071W, strain lat1, stronger effect = lower value 0.998 | S. cerevisiae deletion strains, locus YNL153C, strain GIM3, stronger effect = lower value 1.02 | S. cerevisiae deletion strains, locus YNL183C, strain NPR1, stronger effect = lower value 0.965 | S. cerevisiae deletion strains, locus YNL209W, strain ssb2, stronger effect = lower value 0.991 | S. cerevisiae deletion strains, locus YNL233W, strain BNI4, stronger effect = lower value 1.03 | S. cerevisiae deletion strains, locus YNL248C, strain rpa49, stronger effect = lower value 0.987 | S. cerevisiae deletion strains, locus YNL250W, strain rad50, stronger effect = lower value 1.01 | S. cerevisiae deletion strains, locus YNL271C, strain bni1, stronger effect = lower value 0.996 | S. cerevisiae deletion strains, locus YNL298W, strain CLA4, stronger effect = lower value 0.988 | S. cerevisiae deletion strains, locus YNL307C, strain MCK1, stronger effect = lower value 0.997 | S. cerevisiae deletion strains, locus YNL322C, strain KRE1 (second series), stronger effect = lower value 0.985 | S. cerevisiae deletion strains, locus YNR049C, strain mso1, stronger effect = lower value 0.99 | S. cerevisiae deletion strains, locus YNR052C, strain pop2, stronger effect = lower value 0.995 | S. cerevisiae deletion strains, locus YOL012C, strain htz1 0.806 | S. cerevisiae deletion strains, locus YOL147C, strain pex11, stronger effect = lower value 0.991 | S. cerevisiae deletion strains, locus YOR001W, strain rrp6, stronger effect = lower value 0.994 | S. cerevisiae deletion strains, locus YOR061W, strain CKA2, stronger effect = lower value 1.01 | S. cerevisiae deletion strains, locus YOR069W, strain VPS5, stronger effect = lower value 0.993 | S. cerevisiae deletion strains, locus YOR070C, strain gyp1, stronger effect = lower value 0.978 | S. cerevisiae deletion strains, locus YOR080W, strain dia2, stronger effect = lower value 0.982 | S. cerevisiae deletion strains, locus YOR083W, strain WHI5, stronger effect = lower value 1 | S. cerevisiae deletion strains, locus YOR106W, strain vam3, stronger effect = lower value 0.997 | S. cerevisiae deletion strains, locus YOR136W, strain idh2, stronger effect = lower value 0.978 | S. cerevisiae deletion strains, locus YOR144C, strain elg1, stronger effect = lower value 0.996 | S. cerevisiae deletion strains, locus YOR184W, strain ser1, stronger effect = lower value 1 | S. cerevisiae deletion strains, locus YOR231W, strain MKK1, stronger effect = lower value 1 | S. cerevisiae deletion strains, locus YOR265W, strain rbl2, stronger effect = lower value 1.01 | S. cerevisiae deletion strains, locus YOR270C, strain vph1, stronger effect = lower value 1 | S. cerevisiae deletion strains, locus YOR290C, strain snf2, stronger effect = lower value 1 | S. cerevisiae deletion strains, locus YOR316C, strain cot1, stronger effect = lower value 0.998 | S. cerevisiae deletion strains, locus YPL051W, strain arl3, stronger effect = lower value 1.01 | S. cerevisiae deletion strains, locus YPL078C, strain atp4, stronger effect = lower value 0.994 | S. cerevisiae deletion strains, locus YPL106C, strain sse1, stronger effect = lower value 0.972 | S. cerevisiae deletion strains, locus YPL240C, strain hsp82, stronger effect = lower value 0.992 | S. cerevisiae deletion strains, locus YPL256C, strain CLN2, stronger effect = lower value 0.997 | S. cerevisiae deletion strains, locus YPR119W, strain clb2, stronger effect = lower value 0.989 | S. cerevisiae deletion strains, locus YPR141C, strain kar3, stronger effect = lower value 1 | S. cerevisiae deletion strains, locus YPR163C, strain tif3, stronger effect = lower value 0.99 | S. cerevisiae deletion strains, locus YPR167C, strain met16, stronger effect = lower value 0.999 | S. cerevisiae deletion strains, strain wtn01, stronger effect = lower value 0.957 | S. cerevisiae strains, strain wild type, stronger effect = lower value 1.01
